# Cycloheximide cs – counter-screen for Shiga toxin inhibitors: cycloheximide protein synthesis inhibition | AID 2314 | cell reporter, cycloheximide protein synthesis inhibition counterscreen | hit rate 12% among 300,000 | max response, %; in the data active = max response mostly above about 13%, no sharp cut-off; inactive = mostly below about 14%; also: read at 38.3 µM for the half of the compounds with a filed dose
# LmPK inhibitor – blocks Leishmania mexicana pyruvate kinase activity; Q27686; hit rate 0.37% among 290,000; purified LmPK, Kinase-Glo ATP luminescence, 1 h; Potency, µM (top dose mostly 57.5 µM), usual class: inhibitors
#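 0.1 nM LmPK, 0.5 mM PEP, 0.1 mM ADP; 50 mM imidazole pH 7.2, 7 mM MgCl2, 50 mM KCl; 1 h RT. Kinase-Glo luminescence readout, normalized to no-enzyme (full inhibition) and uninhibited wells.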
# FBPA Giardia inh – Giardia lamblia aldolase inhibition; A8B2U2; purified Giardia FBPA; Potency, µM (highest dose often 59.6 µM), hits mostly inhibitors; hit rate 0.71% among 290,000; AID 2451; also: nearly all actives have a fitted effect of over 55% in size
# Target sequence (A8B2U2 whole entry, looked up): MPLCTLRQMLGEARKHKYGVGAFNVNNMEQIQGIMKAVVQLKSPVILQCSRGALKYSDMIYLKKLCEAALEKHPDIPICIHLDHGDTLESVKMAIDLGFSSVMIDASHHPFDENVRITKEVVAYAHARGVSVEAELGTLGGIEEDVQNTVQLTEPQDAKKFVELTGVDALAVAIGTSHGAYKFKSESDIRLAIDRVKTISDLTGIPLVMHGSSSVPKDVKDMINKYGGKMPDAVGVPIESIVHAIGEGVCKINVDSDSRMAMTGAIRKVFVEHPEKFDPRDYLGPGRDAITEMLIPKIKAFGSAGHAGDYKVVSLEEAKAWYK
#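 40 nM FBPA preincubated 10 min at RT with compound (up to 57.5 uM final), then substrate plus GAPDH/TPI/NAD/arsenate coupling and diaphorase/resazurin added. Fluorescence read after 20 min at RT, 525/598 nm.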
# NS1 inh – blocks influenza NS1 protein function; hit rate 0.4% among 270,000; Potency, µM (titrated, usually from 46.1 µM); calls by dose curve; also: actives are rising curves; nearly all actives have a fitted effect of over 50% in size
#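 Growth recovery, yeast-based: influenza A NS1 expressed in S. cerevisiae causes slow growth, and suppressors are detected by OD600. The parent strain without NS1 is used as positive control.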
# Shiga inhibitor – blocks Shiga toxin action in Vero cells; Vero cells, Shiga toxin protein synthesis inhibition reporter; inhibition, % at 38.7 µM; hit rate 9.2% among 290,000; AID 2315; in the data active = inhibition mostly above about 28%, no sharp cut-off; inactive = mostly below about 43%
# Hits are given with their value; i = inactive; ? = inconclusive; nt = no result given; + = active, no number; [ ] = another dose, or the depositor's remark. Rows were chosen to be rich in hits. Some 14% of all compounds tested hit in one or more screens of this group. Unless noted, calls follow the shape of the dose curve; as a rule, active = well fitted curve in the direction sought with a large enough effect; inconclusive = small, poorly fitted or top-dose-only effect, or another doubt; inactive = no such curve, though single readings can be large; an effect the other way counts as inactive or inconclusive.
SMILES,Cycloheximide cs,LmPK inhibitor,FBPA Giardia inh,NS1 inh,Shiga inhibitor
Clc1ccc(C2=NNC(=NCc3ccc4c(c3)OCO4)SC2)cc1,i,i,i,?,i
O=C(Nc1nnc(-c2ccco2)s1)C1CCCCC1,42,i,i,i,71
Cc1noc(C)c1C(=O)N1CCC2(CCN(C(=O)NC(C)C)CC2)CC1,nt,nt,i,nt,nt
O=C1C2C3CCC(C3)C2C(=O)N1c1ccc(OS(=O)(=O)c2ccccc2)cc1 (stereo not given),33,i,i,i,78
COc1ccccc1-c1cc(C(=O)N2CCc3ccccc3C2)no1,nt,nt,nt,i,nt
COc1cc(-c2nnn(CC(=O)N3CCOCC3)n2)cc(OC)c1OC,i,i,i,i,i
Cc1ccc2nc(-c3ccc(O)c(O)c3)cn2c1,i,?,?,i,nt
CCCCCCCCCCCCCC/C(C(=O)O)=C(\C)C(=O)O,i,nt,i,nt,i
CCc1ccc(N(C(=O)c2snc(C(N)=O)c2N)C(C(=O)NCC2CCCO2)c2cccs2)cc1 (stereo not given),37,i,i,nt,i
CCN(CC)CCNc1nc(-n2nc(C)cc2C)nc2sc3c(c12)CC(C)(C)OC3,11.8,i,i,i,i
Cn1nnnc1SCC(=O)N1CCc2ccccc21,i,i,i,i,i
O=C(/C=C/c1ccco1)Nc1cccnc1Cl,46,16µM,i,i,157
COc1ccc(/C=N/Nc2nn3cnnc3c3ccccc23)cc1,i,i,i,i,i
CN(Cc1ccco1)c1nc(-c2cccc(C#N)c2)nc2ccccc12,nt,nt,i,nt,nt
Cc1nn2c(-c3ccc(Cl)cc3)nnc2s1,i,i,i,i,i
CN(CC(=O)Nc1cccc(F)c1)C(=O)C1CC(=O)N(Cc2ccccc2)C1 (stereo not given),i,i,nt,i,i
CN(C)c1ccc(C=Nc2ccccc2)cc1,i,i,i,i,i
COCCNC(=S)N/N=C/c1ccc2c(c1)OCCO2,i,i,i,nt,i
O=C(NC1CC(=O)N(c2ccc3c(c2)OCCO3)C1)c1c(F)cccc1Cl (stereo not given),i,nt,nt,nt,i
C(=N\Nc1cc(N2CCCCC2)ncn1)/c1ccco1,28,i,i,i,38
Cc1cc2c(s1)c1cnn(Cc3ccc(F)cc3)c(=O)c1n2C,i,nt,nt,nt,i
CCn1cc(S(=O)(=O)NCCc2ccc(F)cc2)cn1,i,i,nt,i,i
CSc1ccc(NC(=O)NCc2cccnc2)cc1,28,i,i,i,39
Clc1cccc(Cl)c1Cn1ccc(C2CC2)n1,41,i,i,nt,64
O=C(Nc1ccc2c(c1)Cc1ccccc1-2)c1ccc(Br)o1,34.2,i,i,i,35.0
SMILES,Cycloheximide cs,LmPK inhibitor,FBPA Giardia inh,NS1 inh,Shiga inhibitor
CNCCc1ccc(O)c(O)c1,nt,nt,i,i,nt
COc1ccc(C2=NOC(C(=O)Nc3ccc4c(c3)OCCO4)C2)c(OC)c1 (stereo not given),i,i,i,i,i
c1ccc(-c2nc3c4ccccc4ccn3c2CN2CCOCC2)cc1,48.5,i,?,i,64.2
COc1ccc(C2=NN(CN3C(=O)C(=O)c4ccccc43)C(c3cccc([N+](=O)[O-])c3)C2)cc1 (stereo not given),13,i,i,i,117
CN(C)c1ccc(-c2nc3ccccc3c(=O)[nH]2)cc1,36.1,?,i,i,37.5
CCc1nnc(NC(=O)c2ccncc2)s1,i,i,i,i,i
CNC(=S)N=Nc1c(O)[nH]c2ccc(C(C)C)cc12,i,i,i,i,i
O=C(Nc1ccc(S(=O)(=O)NCc2ccco2)cc1)c1cccc(F)c1,i,i,i,i,37
COc1ccccc1OCCCOc1ccc(C)cc1Br,46,i,i,i,74
CS(=O)(=O)N(CC(=O)NCc1ccco1)c1ccc(OCc2ccccc2)cc1,i,i,i,i,i
O=C(NCCCN1CCN(c2ccc(F)cc2)CC1)c1cccc(N2CCCC2=O)c1,i,i,i,i,i
COc1cccc2sc(/N=C/N(C)C)nc12,10,i,i,i,50
CC(C)(C)c1ccc(OCc2ccc(C(=O)NN)o2)cc1,71,i,i,i,116
Cc1cccc(C(=O)NNC(=O)C23CC4CC(CC(C4)C2)C3)c1O,14.0,i,i,i,i
Cn1c2ccccc2c(=O)c2ccc(F)cc21,16,i,i,i,i
CN(C)S(=O)(=O)c1ccc(C(=O)Nc2nnc(SCC(=O)NCC3CCCO3)s2)cc1 (stereo not given),i,i,nt,i,i
O=C(Nc1cc(-c2ccccc2)[nH]n1)c1ccccc1F,41.6,i,i,i,104.6
O=C(CCc1ccccc1)Nc1ccc2c(c1)OCCO2,47.7,i,i,i,66.7
CCOc1ccc(Nc2oc(-c3ccco3)nc2C#N)cc1,33,i,i,i,i
Clc1cccc(N=NN2CCOCC2)c1Cl,20,i,i,i,i
COc1ccc(-c2noc(CN(C)CCC3CCCCO3)n2)cc1 (stereo not given),i,i,i,i,i
CC(=O)c1ccc[nH]1,nt,nt,i,nt,nt
COc1ccccc1NC(=O)c1ccc(CSc2ncccn2)cc1,14,i,i,i,55
CN(C(=O)c1ccc(-c2nn(C)c(=O)c3ccccc23)cc1)C1CCCCC1,i,i,nt,i,i
COc1ccc(/C=C(\C#N)C(=O)N2COCC2(C)C)cc1,i,i,i,i,i
SMILES,Cycloheximide cs,LmPK inhibitor,FBPA Giardia inh,NS1 inh,Shiga inhibitor
Nc1nnc(SCC(=O)Nc2ccc(N3CCOCC3)c(Cl)c2)s1,21,i,i,i,i
O=C1CC(/C=C/c2ccccc2)=Nc2ccccc2N1,30.1,i,i,i,58.5
COc1ccc2c(c1OC)C(=O)OC2Nc1nc2ccccc2s1 (stereo not given),i,i,i,i,i
CCc1ccc(S(=O)(=O)/N=C2\C=C(Nc3ccc(O)cc3)C(=O)c3ccccc32)cc1,17,i,1.4µM,i,i
Cc1cc(C)c(-n2nnnc2SCC(=O)c2cccs2)c(C)c1,23.9,i,i,i,39.3
S=C(NCc1ccco1)Nc1ccc(Cl)cc1Cl,22,i,i,i,+
Nc1nc(NC(=O)c2ccccc2)nn1-c1ccccc1,12.7,i,i,i,35.7
C/C(N)=C(/C#N)C(=O)COC(=O)CC1CCCC1,i,i,i,i,i
Cc1cc2c(s1)c1cnn(Cc3ccc(S(C)(=O)=O)cc3)c(=O)c1n2C,i,nt,nt,nt,i
CCc1nc2ccc(Cc3ccc4nc(CC)[nH]c4c3)cc2[nH]1,i,i,i,i,i
Cc1ccc2oc(C(=O)N(Cc3ccncc3)CC3CCCO3)c(C)c2c1 (stereo not given),35,i,nt,i,54
Fc1ccccc1CSc1nc2ncc(Br)cc2[nH]1,22.3,i,i,i,i
